Five compounds from PubChem BioAssay can be followed below.

The test system of assay [1] is Human papillomavirus type 1a protein E7 (residues 44-93). In words: small molecules binding HPV E7 44-93 – biochemical, small-molecule microarray, residues 44-93, 635 nm fluorescence, primary screen (AID 1108).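 Also: E7 fragment applied at 1 µg/mL in TBST for 1 h at 4 C; score combines spot fluorescence with its signal to noise ratio.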 Particulars: fluorescence 635 nm, higher = more signal.
A short description of assay [2]: hepatitis C replication reporter changes, two-sided – Huh7 cells, luciferase reporter, HCV replication inhibitor project, primary screen (AID 1109).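 Also: huh7 hepatoma cells harbouring a luciferase neomycin HCV replicon reporter; luciferase luminescence as measure of HCV replicon replication; test concentration not given here.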 Particulars: Huh7 HCV replicon luciferase reporter, 48 h; higher = more signal. For orientation: A reporter such as luciferase makes a cellular process visible.
Assay [3] deals with Left-right determination factor 2 (Homo sapiens) (UniProt O00292). In words: small molecules binding LEFTY2 protein – biochemical, small-molecule microarray, 635 nm fluorescence scan, primary screen (AID 1110). Particulars: higher = more signal.
For assay [4], the target named is Calmodulin-1 (Homo sapiens) (UniProt P0DP23). In words: small molecules binding calmodulin-1 with EGTA – biochemical, small-molecule microarray, Cy5-labelled CALM1, profiling panel (AID 1111).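 Also: labelled calmodulin applied in Tris saline Tween buffer holding calcium plus EGTA and DTT.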 Particulars: Cy5-CALM1 binding fluorescence, higher = more signal.
The target is the same in assay [5]. In words: small molecules binding Ca-loaded calmodulin-1 – biochemical, small-molecule microarray, Cy5-labelled CALM1, plus calcium, artefact control for SMM control-protein annotation, profiling panel (AID 1112).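 Also: score merges spot fluorescence with signal to noise from triplicate slides.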 Particulars: Cy5-CALM1 binding fluorescence, higher = more signal.
Assay [6] is described as follows: probe aWnt5a binding to arrayed compounds – biochemical, biotinylated probe, 635/667 nm fluorescence, primary screen (AID 1113).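 Also: score merges 667 nm fluorescence intensity with signal-to-noise per printed feature.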 Particulars: small-molecule microarray, higher = more signal.
Assay [7] can be described thus: probe aShh binding to arrayed compounds – biochemical, biotinylated probe, 635/667 nm fluorescence, primary screen (AID 1114).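 Also: probe is biotin-labelled aShh protein from a stem cell growth factor screen; measures binding of labelled protein to compounds printed on the slide; score merges feature fluorescence at 667 nm with signal-to-noise.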 The following applies: small-molecule microarray, higher = more signal.
Assay [8] can be described thus: probe aNog binding to arrayed compounds – biochemical, biotinylated probe, 635/667 nm fluorescence, primary screen (AID 1115).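 Also: probe is biotinylated aNog protein used at 0.15 µg/mL for 1 h at 4 C; z-score combines 667 nm fluorescence of each spot with its signal to noise.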 The following applies: small-molecule microarray, higher = more signal.
In assay [9] the target is Torsin-1A-interacting protein 1 (Homo sapiens) (UniProt Q5JTV8). In words: compound microarray binding of lysate hLAP1 – cell lysate, small-molecule microarray, COS7 lysate, 635/667 nm fluorescence, primary screen (AID 1116). Particulars: 635 nm fluorescence, higher = more signal.
Assay [10] has as its target Alpha-bungarotoxin (Bungarus multicinctus) (UniProt P60615). In words: compounds binding labelled alpha-BTX control protein – biochemical, small-molecule microarray, Alexa647 label, 635/667 nm fluorescence, artefact control for SMM control protein annotation, profiling panel (AID 1117). The following applies: alpha-BTX-A647 binding fluorescence, higher = more signal.
The target of assay [11] is Albumin (Bos taurus) (UniProt P02769). In words: compounds binding labelled BSA control protein – biochemical, small-molecule microarray, Alexa647 label, 635/667 nm fluorescence, artefact control for SMM control protein annotation, profiling panel (AID 1118).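 Also: score merges 667 nm emission intensity and signal-to-noise per printed compound spot.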 The following applies: BSA-A647 binding, fluorescence 635 nm, higher = more signal.
The nature of assay [12]: probe aXIP binding to arrayed compounds – biochemical, NeuroSMM set, 635/667 nm fluorescence, primary screen (AID 1119).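 Also: probe is the protein aXip251-270 applied at 1 µg/mL to compound-printed slides; binding of probe to printed compounds measured as 667 nm fluorescence plus signal to noise.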 The following applies: small-molecule microarray, higher = more signal, called active from +8 up or from −8 down.
A short description of assay [13]: probe aNOTCH3 binding on compound microarray – biochemical, small-molecule microarray, 635/667 nm fluorescence, primary screen (AID 1120).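 Also: probe is a biotin-tagged antibody raised against NOTCH3 rather than NOTCH3 protein; score merges spot fluorescence near 667 nm with spot signal to noise.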 Particulars: higher = more signal.
A short description of assay [14]: probe aNOTCH2 binding on compound microarray – biochemical, small-molecule microarray, 635/667 nm fluorescence, primary screen (AID 1121).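 Also: score merges feature fluorescence read at 667 nm with its signal to noise.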 Particulars: higher = more signal.
Assay [15] concerns the target Carbonic anhydrase 2 (Homo sapiens) (UniProt P00918). In words: compounds binding carbonic anhydrase 2 – biochemical, small-molecule microarray, Alexa647-labelled CAII, profiling panel (AID 1122). The following applies: CAII-A647 binding fluorescence, higher = more signal.
Assay [16] in a line: COS7 lysate on small-molecule microarray, probe aHis, 635 nm (AID 1123).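 Also: z-score combines 667nm fluorescence intensity with signal-to-noise per printed compound spot.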 Particulars: COS7 cell lysate, fluorescence, higher = more signal.
The nature of assay [17]: probe aLAP1 signal on lysate-treated microarray – cell lysate, small-molecule microarray, COS7 lysate, primary screen (AID 1124).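 Also: lysate comes from COS7 cells expressing LAP1 and is applied at 0.3 µg/mL; score merges spot fluorescence near 667 nm with signal-to-noise over triplicate slides.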 The following applies: probe aLAP1, fluorescence, higher = more signal.
For assay [18], the system named is Sam68 (KHDRBS1). In words: compounds binding KHDRBS1 protein – biochemical, small-molecule microarray, 635 nm fluorescence, primary screen (AID 1125).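 Also: score merges 667 nm channel intensity with signal to noise over triplicate slides.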 Particulars: higher = more signal.
Assay [19] relates to Chordin-like protein 2 (CHRDL2). In words: compounds binding chordin-like 2 – biochemical, small-molecule microarray, 635 nm fluorescence, primary screen (AID 1126).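 Also: printed compound slides probed with Chrdl2 protein at 4 µg/mL for 1 h at 4 C; score merges 667 nm emission intensity with signal to noise over three replicate slides.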 Particulars: fluorescence 635 nm, higher = more signal.
The target in assay [20] is Concanavalin-A (Canavalia ensiformis) (UniProt P02866). In words: compounds binding concanavalin A lectin – biochemical, small-molecule microarray, Alexa647 label, 635 nm, artefact control for SMM control protein annotation, primary screen (AID 1127).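 Also: z combines 667 nm emission intensity with signal-to-noise across three replicate slides.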 The following applies: ConA-A647 binding fluorescence, higher = more signal.

Active and inactive are the calls of the source.

Sequence of Left-right determination factor 2 (Homo sapiens) (O00292 whole entry, looked up): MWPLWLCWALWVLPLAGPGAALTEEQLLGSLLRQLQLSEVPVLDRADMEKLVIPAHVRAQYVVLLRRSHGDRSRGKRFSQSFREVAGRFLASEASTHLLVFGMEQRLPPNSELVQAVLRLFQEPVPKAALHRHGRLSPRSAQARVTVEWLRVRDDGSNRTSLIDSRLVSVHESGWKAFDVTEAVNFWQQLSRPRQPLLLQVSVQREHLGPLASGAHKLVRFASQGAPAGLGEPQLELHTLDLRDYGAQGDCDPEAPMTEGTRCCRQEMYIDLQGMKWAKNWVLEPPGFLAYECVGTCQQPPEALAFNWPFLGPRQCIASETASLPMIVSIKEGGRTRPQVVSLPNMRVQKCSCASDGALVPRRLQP
Sequence of Alpha-bungarotoxin (Bungarus multicinctus) (P60615 whole entry, looked up): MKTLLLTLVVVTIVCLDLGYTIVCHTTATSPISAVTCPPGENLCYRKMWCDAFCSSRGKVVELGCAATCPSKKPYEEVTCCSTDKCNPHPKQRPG
Sequence of Concanavalin-A (Canavalia ensiformis) (P02866 whole entry, looked up): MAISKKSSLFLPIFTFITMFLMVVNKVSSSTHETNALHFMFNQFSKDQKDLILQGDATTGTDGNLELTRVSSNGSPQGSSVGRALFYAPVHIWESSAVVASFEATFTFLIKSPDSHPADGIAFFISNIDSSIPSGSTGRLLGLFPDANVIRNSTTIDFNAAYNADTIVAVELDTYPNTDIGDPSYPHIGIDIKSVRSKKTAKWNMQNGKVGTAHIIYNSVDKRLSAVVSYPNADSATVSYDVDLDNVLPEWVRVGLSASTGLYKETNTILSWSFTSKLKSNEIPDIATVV
Sequence of Albumin (Bos taurus) (P02769 whole entry, looked up): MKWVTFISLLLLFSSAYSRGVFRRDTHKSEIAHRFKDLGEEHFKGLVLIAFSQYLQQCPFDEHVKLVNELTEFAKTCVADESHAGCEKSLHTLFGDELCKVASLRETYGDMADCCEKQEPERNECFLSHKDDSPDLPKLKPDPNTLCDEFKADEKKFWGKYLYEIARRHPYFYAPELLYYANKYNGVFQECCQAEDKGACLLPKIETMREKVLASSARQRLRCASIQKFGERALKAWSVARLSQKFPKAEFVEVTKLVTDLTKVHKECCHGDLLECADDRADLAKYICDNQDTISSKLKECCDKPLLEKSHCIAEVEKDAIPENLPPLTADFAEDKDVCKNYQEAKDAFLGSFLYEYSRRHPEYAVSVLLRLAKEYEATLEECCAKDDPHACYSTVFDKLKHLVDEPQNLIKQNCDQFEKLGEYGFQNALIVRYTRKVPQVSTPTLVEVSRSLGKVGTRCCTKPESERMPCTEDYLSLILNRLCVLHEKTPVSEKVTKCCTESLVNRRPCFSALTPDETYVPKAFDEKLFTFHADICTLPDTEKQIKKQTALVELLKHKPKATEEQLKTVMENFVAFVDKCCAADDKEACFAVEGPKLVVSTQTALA
Sequence of Torsin-1A-interacting protein 1 (Homo sapiens) (Q5JTV8 whole entry, looked up): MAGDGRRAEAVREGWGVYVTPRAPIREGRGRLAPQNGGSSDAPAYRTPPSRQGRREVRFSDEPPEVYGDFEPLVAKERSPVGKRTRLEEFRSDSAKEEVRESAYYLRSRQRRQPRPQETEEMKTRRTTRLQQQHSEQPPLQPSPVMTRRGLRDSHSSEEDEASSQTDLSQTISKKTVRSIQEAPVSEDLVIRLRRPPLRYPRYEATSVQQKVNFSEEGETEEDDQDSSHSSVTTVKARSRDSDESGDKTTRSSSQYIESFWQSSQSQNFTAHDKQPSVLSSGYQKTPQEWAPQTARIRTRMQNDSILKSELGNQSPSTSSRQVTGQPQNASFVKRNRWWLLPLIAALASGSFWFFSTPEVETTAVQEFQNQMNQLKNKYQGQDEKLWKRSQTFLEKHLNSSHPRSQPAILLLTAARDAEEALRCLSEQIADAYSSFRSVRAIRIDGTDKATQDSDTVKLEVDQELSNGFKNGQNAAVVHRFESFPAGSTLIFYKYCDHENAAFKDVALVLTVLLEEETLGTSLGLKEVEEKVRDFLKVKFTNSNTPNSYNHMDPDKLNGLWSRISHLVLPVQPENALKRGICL

For `COc1cc2c(cc1O)C=[N+](Cc1cccc(OC(F)(F)F)c1)CC2`, the composite z-score in assay [1] is -1.28; in assay [3] it was -0.402; in assay [4], -0.579; in assay [5], -0.149; in [6], -0.158; in assay [7] it was -0.206. Moreover, the composite z-score in [8] is -0.294; in assay [9], 0.15; in assay [10] it was 0.0656; in assay [11], 0.828; in [13] it was -0.0879; in assay [14], -0.172. The composite z-score in assay [15] was 0.61; in assay [16], -0.784; in assay [17] it was 0.173; in [18], -0.933; in assay [19] it was 0.156; in [20] it was -0.27. Moreover, the z-score in assay [2] was -0.556. In addition, in [12], the composite Z-score is 0.0714 (inactive).
Regarding `COc1ccc(CCNC(=O)[C@@]2(Sc3ccc(C)cc3)CC(=O)N(C3CCCCC3)[C@@H]2c2ccc(CO)cc2I)cc1`, the composite z-score was 1.38 in [1]; 0.0072 in assay [3]; 0.99 in [4]; 0.161 in [5]; -0.0903 in assay [6]; 0.323 in [7]. Moreover, the composite z-score is -0.158 in [8]; 0.95 in assay [9]; 0.649 in [10]; 0.805 in assay [11]; -0.0111 in assay [13]; -0.0759 in assay [14]. In addition, the composite z-score in assay [15] is 0.513; in assay [16] it was 1.58; in assay [17], 0.284; in assay [18] it was 1.31; in [19], 0.119; in [20], 0.977. Moreover, the z-score in [2] was -2.77. The composite Z-score in [12] is 0.0371 (inactive).
Turning to `COCCOC(=O)N1C(=O)[C@@]2(c3cc(C#Cc4ccc(OC)cc4)ccc31)[C@H](C(N)=O)[C@H]1C(=O)O[C@H](c3ccccc3)[C@H](c3ccccc3)N1[C@@H]2c1ccccc1OCCO`, the composite z-score was 1.33 in assay [1]; 0.738 in assay [3]; 2.22 in [4]; 0.618 in assay [5]; -0.0134 in assay [6]; -0.0988 in [7]. The composite z-score in [8] amounted to 0.168; in assay [9], 2.3; in assay [10], 2.97; in assay [11] it was 0.73; in assay [13], 0.293; in assay [14] it was 0.151. For the same compound, the composite z-score in [15] stood at 0.653; in [16], 2.54; in assay [17] it was 1.11; in assay [18], 1.3; in [19], 0.565; in assay [20], 1.17. In addition, the z-score in assay [2] is -1.49. Moreover, in assay [12], the composite Z-score was 0.611 (inactive).
With `C=CCC(OC(C)=O)[C@@H]1[C@@H](N(Cc2ccc(-c3ccccc3)cc2)C(=O)Cc2ccc(F)cc2)c2cc(OCCCO)ccc2N1C(=O)c1ccc(-c2ccccc2)cc1` (stereo not given in full), the composite z-score in assay [1] is -0.866; in assay [3], -0.177; in assay [4], -0.454; in assay [5], 0.266; in [6], -0.1; in assay [7] it was 0.0048. For the same compound, the composite z-score in assay [8] was -0.143; in assay [9], 0.205; in assay [10], -0.257; in assay [11], 0.127; in assay [13], 0.0905; in assay [14] it was -0.141. Moreover, the composite z-score in assay [15] was -0.249; in [16], -0.338; in assay [17], 0.0362; in assay [18], 0.0072; in assay [19], 0.528; in assay [20] it was -0.136. In assay [2], this compound registered a z-score of -1.23. Also, the composite Z-score in [12] is -0.405 (inactive).
In the case of `Cc1ccc(S[C@]2(C(=O)NC(C)C)CC(=O)N(Cc3ccccc3Cl)[C@@H]2c2ccc(CO)cc2I)cc1`, the composite z-score is 0.472 in [1]; -2.08 in assay [3]; 0.0453 in assay [4]; -0.174 in [5]; -0.252 in assay [6]; -0.283 in [7]. Moreover, the composite z-score in assay [8] was -0.158; in assay [9] it was -0.252; in assay [10], 1.33; in assay [11], 0.408; in assay [13], -0.469; in assay [14] it was -0.168. The composite z-score was 0.779 in assay [15]; 1.21 in assay [16]; -0.147 in assay [17]; 0.462 in assay [18]; -0.793 in [19]; -0.139 in assay [20]. For the same compound, the z-score in assay [2] is -2.47. The composite Z-score in assay [12] was 0.219 (inactive).
